Results reported in the supplement of paper PMC11732987, “Enantioselective OTUD7B fragment discovery through chemoproteomics screening and high-throughput optimisation” (Communications Chemistry, 2025).

Legend:
Test in all cases: log2 ratio of Biotin-Ahx-Ub-VS probe labelling (fragment/DMSO); higher = less target engagement (more negative = stronger competition), active = hit call of the paper (q ≤ 0.05, log2 ratio ≤ -1)
Settings in all cases: compound concentration: 200 uM; treatment time: 3 h
ALG13 = target: T1, ALG13 (UniProt Q9NP73)
T1 sequence (whole entry): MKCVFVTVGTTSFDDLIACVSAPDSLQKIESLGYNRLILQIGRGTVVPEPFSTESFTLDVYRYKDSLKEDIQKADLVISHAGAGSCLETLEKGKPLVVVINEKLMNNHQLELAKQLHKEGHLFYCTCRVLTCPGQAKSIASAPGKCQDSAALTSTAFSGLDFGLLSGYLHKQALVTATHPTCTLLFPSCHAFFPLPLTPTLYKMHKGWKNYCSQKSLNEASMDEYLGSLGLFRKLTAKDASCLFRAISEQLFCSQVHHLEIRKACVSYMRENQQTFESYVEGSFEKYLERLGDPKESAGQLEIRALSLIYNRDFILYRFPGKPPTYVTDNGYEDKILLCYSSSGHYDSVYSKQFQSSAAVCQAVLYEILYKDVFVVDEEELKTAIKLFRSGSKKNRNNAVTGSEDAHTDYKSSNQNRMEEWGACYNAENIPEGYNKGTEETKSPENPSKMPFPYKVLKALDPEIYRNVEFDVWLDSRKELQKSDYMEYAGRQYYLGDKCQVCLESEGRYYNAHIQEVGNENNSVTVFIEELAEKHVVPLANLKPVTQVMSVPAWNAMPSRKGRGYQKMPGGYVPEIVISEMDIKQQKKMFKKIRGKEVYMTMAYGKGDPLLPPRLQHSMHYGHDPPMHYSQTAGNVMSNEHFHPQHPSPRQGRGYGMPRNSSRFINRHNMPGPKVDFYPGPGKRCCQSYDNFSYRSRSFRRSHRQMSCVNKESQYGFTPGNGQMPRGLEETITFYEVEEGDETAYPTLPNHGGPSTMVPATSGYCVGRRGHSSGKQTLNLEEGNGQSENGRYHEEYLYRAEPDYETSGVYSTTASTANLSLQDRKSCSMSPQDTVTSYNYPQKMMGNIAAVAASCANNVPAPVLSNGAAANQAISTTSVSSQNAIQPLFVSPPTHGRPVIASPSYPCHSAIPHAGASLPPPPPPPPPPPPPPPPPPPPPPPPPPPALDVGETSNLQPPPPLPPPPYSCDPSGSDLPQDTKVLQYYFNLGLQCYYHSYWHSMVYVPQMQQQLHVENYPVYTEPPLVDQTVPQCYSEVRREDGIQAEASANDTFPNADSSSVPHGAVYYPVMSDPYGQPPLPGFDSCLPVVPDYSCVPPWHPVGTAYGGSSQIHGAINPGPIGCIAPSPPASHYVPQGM
Method in brief: (§1)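 Fragment (200 µM) or vehicle was incubated for 3 h with triplicate HEK293T lysate samples of 495 µg, which were then treated with Biotin-Ahx-Ub-VS at 0.5 µM final for 1 h. Labelled DUBs were enriched on NeutrAvidin, digested with LysC and trypsin, and analysed by diaPASEF LC-MS/MS. Values are average log2 fragment/vehicle ratios from an unpaired t-test on global-median-normalised Spectronaut label-free quantities, using proteins with ≥2 unique peptides.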

ATXN3 = ATXN3 (UniProt P54252)
Method in brief: as §1

BAP1 = target: T2, BAP1 (UniProt Q92560)
T2 sequence (whole entry): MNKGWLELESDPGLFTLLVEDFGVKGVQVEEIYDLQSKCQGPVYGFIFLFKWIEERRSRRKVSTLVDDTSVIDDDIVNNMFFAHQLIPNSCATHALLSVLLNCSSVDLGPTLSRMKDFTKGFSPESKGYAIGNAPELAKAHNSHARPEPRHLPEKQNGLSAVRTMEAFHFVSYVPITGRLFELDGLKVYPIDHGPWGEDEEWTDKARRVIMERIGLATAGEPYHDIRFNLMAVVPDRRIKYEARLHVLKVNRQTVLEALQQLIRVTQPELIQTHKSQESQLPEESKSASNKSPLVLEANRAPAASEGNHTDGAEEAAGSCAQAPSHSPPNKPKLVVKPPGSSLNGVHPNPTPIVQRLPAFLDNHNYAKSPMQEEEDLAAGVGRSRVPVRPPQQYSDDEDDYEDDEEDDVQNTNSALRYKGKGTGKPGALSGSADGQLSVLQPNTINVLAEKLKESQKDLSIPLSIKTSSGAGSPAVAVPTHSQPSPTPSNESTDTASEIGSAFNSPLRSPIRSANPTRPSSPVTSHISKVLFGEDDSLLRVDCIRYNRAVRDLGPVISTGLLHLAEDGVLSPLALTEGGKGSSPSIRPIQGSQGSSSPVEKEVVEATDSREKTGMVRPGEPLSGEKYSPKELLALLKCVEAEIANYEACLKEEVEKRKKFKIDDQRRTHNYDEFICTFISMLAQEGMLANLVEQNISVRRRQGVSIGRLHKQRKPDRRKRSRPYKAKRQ
Method in brief: as §1

EIF3F = EIF3F (UniProt O00303)
Method in brief: as §1

EIF3H = EIF3H (UniProt O15372)
Method in brief: as §1

FAM105A = target: T3, FAM105A (UniProt Q9NUU6)
T3 sequence (whole entry): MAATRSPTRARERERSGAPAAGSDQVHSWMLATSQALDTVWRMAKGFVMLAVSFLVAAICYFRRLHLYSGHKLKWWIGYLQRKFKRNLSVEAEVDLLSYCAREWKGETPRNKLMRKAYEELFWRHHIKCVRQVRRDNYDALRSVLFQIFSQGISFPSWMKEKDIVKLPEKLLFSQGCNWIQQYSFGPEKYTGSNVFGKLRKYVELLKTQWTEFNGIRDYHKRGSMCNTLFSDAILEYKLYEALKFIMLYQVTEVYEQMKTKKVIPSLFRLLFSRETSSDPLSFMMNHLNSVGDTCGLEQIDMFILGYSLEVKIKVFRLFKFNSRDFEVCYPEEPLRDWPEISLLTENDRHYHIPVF
Method in brief: as §1

OTUB1 = OTUB1 (UniProt Q96FW1)
Method in brief: as §1

OTUD4 = target: T4, OTUD4 (UniProt Q01804)
T4 sequence (whole entry): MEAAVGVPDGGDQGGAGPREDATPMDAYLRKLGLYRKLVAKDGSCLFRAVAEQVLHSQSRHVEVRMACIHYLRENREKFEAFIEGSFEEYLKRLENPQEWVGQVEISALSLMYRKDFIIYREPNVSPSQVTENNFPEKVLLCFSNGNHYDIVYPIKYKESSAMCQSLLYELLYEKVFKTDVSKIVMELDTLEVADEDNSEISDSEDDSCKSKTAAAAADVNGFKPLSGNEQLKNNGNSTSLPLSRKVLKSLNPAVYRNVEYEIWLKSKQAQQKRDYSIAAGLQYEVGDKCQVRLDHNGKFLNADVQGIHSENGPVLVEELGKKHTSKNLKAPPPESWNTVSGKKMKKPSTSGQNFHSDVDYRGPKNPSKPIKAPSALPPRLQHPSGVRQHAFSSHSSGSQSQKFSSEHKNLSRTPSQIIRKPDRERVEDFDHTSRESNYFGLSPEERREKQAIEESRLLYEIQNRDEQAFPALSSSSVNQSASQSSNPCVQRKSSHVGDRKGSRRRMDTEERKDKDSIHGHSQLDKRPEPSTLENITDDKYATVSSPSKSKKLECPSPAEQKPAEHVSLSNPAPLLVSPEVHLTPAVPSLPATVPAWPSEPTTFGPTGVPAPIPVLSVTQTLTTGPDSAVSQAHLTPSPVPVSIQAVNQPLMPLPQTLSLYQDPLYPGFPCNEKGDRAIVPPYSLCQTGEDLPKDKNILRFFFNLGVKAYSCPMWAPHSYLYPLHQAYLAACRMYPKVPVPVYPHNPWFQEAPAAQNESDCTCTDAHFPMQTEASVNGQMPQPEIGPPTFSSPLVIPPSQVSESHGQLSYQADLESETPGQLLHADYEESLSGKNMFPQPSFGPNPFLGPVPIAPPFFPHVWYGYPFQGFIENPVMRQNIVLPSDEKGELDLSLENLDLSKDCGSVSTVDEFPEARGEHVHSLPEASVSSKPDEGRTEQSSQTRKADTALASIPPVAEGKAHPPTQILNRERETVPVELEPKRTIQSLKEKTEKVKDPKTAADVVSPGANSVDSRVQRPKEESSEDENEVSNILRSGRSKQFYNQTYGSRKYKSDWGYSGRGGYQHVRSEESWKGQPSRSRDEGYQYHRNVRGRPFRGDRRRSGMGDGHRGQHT
Method in brief: as §1

OTUD5 = target: T5, OTUD5 (UniProt Q96G74)
T5 sequence (whole entry): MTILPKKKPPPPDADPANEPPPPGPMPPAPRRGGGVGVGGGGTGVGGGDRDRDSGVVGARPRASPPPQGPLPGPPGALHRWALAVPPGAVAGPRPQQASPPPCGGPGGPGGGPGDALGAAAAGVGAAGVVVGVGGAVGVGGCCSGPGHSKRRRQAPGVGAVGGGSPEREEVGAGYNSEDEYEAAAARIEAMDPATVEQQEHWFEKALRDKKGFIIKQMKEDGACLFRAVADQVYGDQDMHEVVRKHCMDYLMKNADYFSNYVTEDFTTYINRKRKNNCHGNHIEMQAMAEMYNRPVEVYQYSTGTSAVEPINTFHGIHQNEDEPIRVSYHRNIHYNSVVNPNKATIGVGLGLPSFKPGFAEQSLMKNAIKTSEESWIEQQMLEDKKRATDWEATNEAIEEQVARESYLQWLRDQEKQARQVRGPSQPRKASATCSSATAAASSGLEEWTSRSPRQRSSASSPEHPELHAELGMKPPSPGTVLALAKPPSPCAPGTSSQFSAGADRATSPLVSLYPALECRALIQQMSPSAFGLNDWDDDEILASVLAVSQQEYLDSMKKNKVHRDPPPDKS
Method in brief: as §1

Measured: log2 ratio of Biotin-Ahx-Ub-VS probe labelling

Chain of EIF3F (O00303 whole entry): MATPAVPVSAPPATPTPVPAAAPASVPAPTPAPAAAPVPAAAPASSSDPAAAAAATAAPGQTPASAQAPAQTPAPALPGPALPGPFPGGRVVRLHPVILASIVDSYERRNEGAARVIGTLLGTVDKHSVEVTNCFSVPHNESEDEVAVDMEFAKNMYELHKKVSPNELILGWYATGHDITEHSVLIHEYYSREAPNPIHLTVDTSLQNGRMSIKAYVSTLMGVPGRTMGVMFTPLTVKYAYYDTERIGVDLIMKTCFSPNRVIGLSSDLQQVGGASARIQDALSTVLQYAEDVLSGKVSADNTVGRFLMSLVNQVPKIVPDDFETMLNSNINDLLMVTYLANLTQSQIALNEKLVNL
Chain of OTUB1 (Q96FW1 whole entry): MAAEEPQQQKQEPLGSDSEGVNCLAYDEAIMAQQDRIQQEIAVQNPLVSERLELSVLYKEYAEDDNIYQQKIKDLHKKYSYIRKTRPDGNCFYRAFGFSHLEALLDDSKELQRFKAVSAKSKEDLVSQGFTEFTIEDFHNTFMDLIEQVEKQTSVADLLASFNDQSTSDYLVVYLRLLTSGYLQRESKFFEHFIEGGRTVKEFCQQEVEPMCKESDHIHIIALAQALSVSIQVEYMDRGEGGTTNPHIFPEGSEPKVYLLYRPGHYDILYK
Chain of EIF3H (O15372 whole entry): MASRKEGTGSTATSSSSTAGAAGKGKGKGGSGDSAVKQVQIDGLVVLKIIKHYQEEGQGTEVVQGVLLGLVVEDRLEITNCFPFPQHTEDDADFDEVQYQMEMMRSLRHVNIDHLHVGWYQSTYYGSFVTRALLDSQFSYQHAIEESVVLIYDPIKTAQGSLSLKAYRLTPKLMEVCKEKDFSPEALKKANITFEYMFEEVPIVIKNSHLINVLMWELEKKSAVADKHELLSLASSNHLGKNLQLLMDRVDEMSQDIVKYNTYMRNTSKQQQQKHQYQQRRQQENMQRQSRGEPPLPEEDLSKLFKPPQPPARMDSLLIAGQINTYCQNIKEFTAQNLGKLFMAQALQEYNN
Chain of ATXN3 (P54252 whole entry): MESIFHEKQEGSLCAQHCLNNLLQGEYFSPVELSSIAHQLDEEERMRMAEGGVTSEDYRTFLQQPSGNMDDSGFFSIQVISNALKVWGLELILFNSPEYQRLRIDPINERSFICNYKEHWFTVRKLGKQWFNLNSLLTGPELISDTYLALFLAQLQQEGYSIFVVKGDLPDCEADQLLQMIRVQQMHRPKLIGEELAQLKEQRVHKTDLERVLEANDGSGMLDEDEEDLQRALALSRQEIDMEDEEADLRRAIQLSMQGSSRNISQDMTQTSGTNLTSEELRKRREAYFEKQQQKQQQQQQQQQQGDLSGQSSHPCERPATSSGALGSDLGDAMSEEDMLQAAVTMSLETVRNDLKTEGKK

CCN(C(=O)CCl)C1CCS(=O)(=O)C1 (centres undefined)
inactive: ALG13 -0.231 | ATXN3 -0.159 | BAP1 -0.0461 | EIF3F -0.357 | EIF3H 0.227 | FAM105A 0.291 | OTUB1 -0.59 | OTUD4 -0.679 | OTUD5 -0.272
